The text below walks through data of PubChem BioAssay (Tox21).

The source made the active and inactive calls. Unless noted, calls follow the shape of the dose curve; as a rule, active = well fitted curve in the direction sought with a large enough effect in the repeat runs; inconclusive = weak or mixed curves; inactive = no such curve, though single readings can be large; an effect the other way counts as inactive or inconclusive.

The test system of experiment [1] is thyroid hormone receptor (rat, GH3 cells). In words: qHTS assay to identify small molecule agonists of the thyroid receptor (TR) signaling pathway (AID 743066; calls by dose curve). A general note: Quantitative high-throughput screening tests each substance at several concentrations.
Experiment [2] addresses Estrogen receptor (Homo sapiens) (UniProt P03372). As to the kind of experiment: qHTS assay to identify small molecule antagonists of the estrogen receptor alpha (ER-alpha) signaling pathway (AID 743069; active = well fitted curve in the direction sought with a large enough effect in the signal ratio in the repeat runs, not every such curve was filed as active; inconclusive = weak or mixed curves, or effect the other way; inactive = no such curve, though single readings can be large or run the other way; the % refers to the signal ratio; also: potency is read from the fitted curve at half-maximal effect). Summed up: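 Beta-lactamase FRET fluorescence is read after 2 hr at room temperature with LiveBLAzer B/G substrate. Before that, ER-alpha-bla HEK293 cells sit 4 hr after plating, then receive compound plus 17beta-estradiol and incubate 18 hr at 37C.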

Experiment [3] shares this target. In words: qHTS assay to identify small molecule agonists of the estrogen receptor alpha (ER-alpha) signaling pathway (AID 743075; calls by dose curve;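 also: HEK293 GripTite cells with ER-alpha and UAS-driven beta-lactamase reporter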).
For experiment [4] the target is unchanged. As to the kind of experiment: qHTS assay to identify small molecule agonists of the estrogen receptor alpha (ER-alpha) signaling pathway using the BG1 cell line (AID 743079). Also: nearly all actives have a fitted effect of over 20% in size. Particulars: BG1Luc4E2 cells, ERE-luciferase agonist, 22 h; activation: at 70.3 µM (top of the series).
Experiment [5] in a line: qHTS assay to identify small molecule antagonists of the estrogen receptor alpha (ER-alpha) signaling pathway using the BG1 cell line (AID 743080; calls by dose curve;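 also: BG1 cells stimulated with 17beta-estradiol alongside compound; nearly all actives have a fitted effect of over 25% in size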; also: potency is read from the fitted curve at half-maximal effect). The essentials: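 Quantitative HTS on the Tox21 10K library: BG1 cells with endogenous ER-alpha and ERE-luciferase reporter, 17beta-estradiol stimulation, 21.5 h compound exposure, luminescence endpoint with parallel fluorescence cytotoxicity counter-read.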

A short description of experiment [6]: qHTS assay to identify small molecule antagonists of the estrogen receptor alpha (ER-alpha) signaling pathway using the BG1 cell line - cell viability counter screen (AID 743081).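 Also: compound given together with 17beta-estradiol as the ER stimulus; nearly all actives have a fitted effect of over 45% in size.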
The nature of experiment [7]: qHTS assay to identify aromatase inhibitors - cell viability counter screen (AID 743084).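 Also: cells stimulated with testosterone during compound exposure; nearly all actives have a fitted effect of over 55% in size.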 Also: potency is read from the fitted curve at half-maximal effect.
For experiment [8], the target named is Aryl hydrocarbon receptor (Homo sapiens) (UniProt P35869). In words: qHTS assay to identify small molecule that activate the aryl hydrocarbon receptor (AhR) signaling pathway (AID 743085).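 Also: HG2L7.5c1 human HepG2 liver cells with stably integrated DRE-driven firefly reporter; nearly all actives have a fitted effect of over 15% in size.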 The essentials: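 AhR agonist activity is inferred from enhanced light output of a DRE-controlled firefly luciferase reporter in HepG2 cells, measured with ONE-Glo following 24 h treatment at 37C.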
Aryl hydrocarbon receptor (Homo sapiens), sequence (P35869 whole entry, looked up): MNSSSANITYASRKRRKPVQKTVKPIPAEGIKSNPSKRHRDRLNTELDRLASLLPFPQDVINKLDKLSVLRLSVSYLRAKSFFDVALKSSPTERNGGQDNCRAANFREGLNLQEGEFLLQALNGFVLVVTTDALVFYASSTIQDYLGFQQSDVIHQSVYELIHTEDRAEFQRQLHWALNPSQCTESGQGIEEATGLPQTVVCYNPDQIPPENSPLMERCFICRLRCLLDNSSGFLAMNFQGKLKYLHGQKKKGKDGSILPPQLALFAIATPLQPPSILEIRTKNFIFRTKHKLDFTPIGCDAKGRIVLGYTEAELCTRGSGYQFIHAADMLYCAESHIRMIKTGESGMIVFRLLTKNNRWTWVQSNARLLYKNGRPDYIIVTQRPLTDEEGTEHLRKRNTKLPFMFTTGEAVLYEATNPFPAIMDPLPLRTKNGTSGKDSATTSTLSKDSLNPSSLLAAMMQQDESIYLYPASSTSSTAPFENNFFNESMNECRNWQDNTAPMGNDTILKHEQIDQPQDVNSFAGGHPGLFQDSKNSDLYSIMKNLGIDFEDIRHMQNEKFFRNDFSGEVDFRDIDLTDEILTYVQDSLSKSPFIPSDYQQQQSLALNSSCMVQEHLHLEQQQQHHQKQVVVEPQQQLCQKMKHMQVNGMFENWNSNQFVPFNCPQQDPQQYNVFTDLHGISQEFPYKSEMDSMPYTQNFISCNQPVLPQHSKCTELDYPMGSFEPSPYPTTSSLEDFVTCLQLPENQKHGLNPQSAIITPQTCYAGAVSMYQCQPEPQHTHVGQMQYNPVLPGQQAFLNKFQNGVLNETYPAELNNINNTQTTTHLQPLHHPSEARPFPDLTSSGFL

The nature of experiment [9]: qHTS assay to identify small molecule that activate the aryl hydrocarbon receptor (AhR) signaling pathway - cell viability counter screen (AID 743086).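 Also: HepG2 liver cells carrying the AhR DRE luciferase reporter; nearly all actives have a fitted effect of over 45% in size.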 The essentials:
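HepG2-AhR-luc (HG2L7.5c1) cells, 4000/well, treated 24 h at 37 C with compound; viability measured as CellTiter-Fluor fluorescence after 30 min in the same wells as the luciferase read.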

Experiment [10] addresses Peroxisome proliferator-activated receptor gamma (Homo sapiens) (UniProt P37231). In words: qHTS assay to identify small molecule agonists of the peroxisome proliferator-activated receptor gamma (PPARg) signaling pathway (AID 743094; active = well fitted activation curve with a large enough effect in the signal ratio in the repeat runs, not every such curve was filed as active; inconclusive = weak or mixed curves, or effect the other way; inactive = no such curve, though single readings can be large or run the other way; the % refers to the signal ratio; also: potency is read from the fitted curve at half-maximal effect). Summed up: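 Cell-based bla reporter, HEK293H background, PPARg-driven UAS. Pre-incubation 5 h, 37C, 5% CO2. Compound 17 h, 37C. Substrate 1 h RT; fluorescence.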

The target is the same in experiment [11]. In words: qHTS assay to identify small molecule antagonists of the peroxisome proliferator-activated receptor gamma (PPARg) signaling pathway (AID 743191; calls by dose curve; also: nearly all actives have a fitted effect of over 30% in size; also: potency is read from the fitted curve at half-maximal effect). The essentials:
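GeneBLAzer PPARg UAS-bla HEK293H cells, 5 h post-plating, exposed to compounds 17 h at 37C. LiveBLAzer B/G FRET substrate added for 1 h at room temperature; beta-lactamase reporter read by fluorescence intensity.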

The nature of experiment [12]: qHTS assay to identify small molecule antagonists of the peroxisome proliferator-activated receptor gamma (PPARg) signaling pathway - cell viability counter screen (AID 743194). Also: nearly all actives have a fitted effect of over 55% in size. Also: potency is read from the fitted curve at half-maximal effect. Summed up:
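Cytotoxicity counter screen in PPARg-bla HEK293H cells, same wells as reporter assay. Compounds plus 50 nM rosiglitazone (final) for 17 h at 37 C, then viability read by CellTiter-Glo luminescence.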

Experiment [13] can be described thus: qHTS assay for small molecule agonists of the antioxidant response element (ARE) signaling pathway - cell viability counter screen (AID 743203; calls by dose curve; also: nearly all actives have a fitted effect of over 55% in size; also: potency is read from the fitted curve at half-maximal effect). Summed up: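 Measured in the same wells as the beta-lactamase ARE reporter, this read-out is CellTiter-Glo luminescence from HepG2 ARE-bla cells given compounds for 16 hrs.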
Experiment [14] is described as follows: qHTS assay for small molecule activators of the heat shock response signaling pathway (AID 743210; active = well fitted activation curve with a large enough effect in the signal ratio in the repeat runs, with a control signal flat, not every such curve was filed as active; inconclusive = weak or mixed curves; the % refers to the signal ratio). The essentials: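 Beta-lactamase reporter read-out: FRET substrate fluorescence after 2.5 h at RT, following 5 h compound treatment at 37 C of HeLa cells carrying HSE-driven bla reporter; quantitative HTS format.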
A short description of experiment [15]: qHTS assay to identify small molecule antagonists of the estrogen receptor alpha (ER-alpha) signaling pathway - cell viability counter screen (AID 743074; calls by dose curve;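 also: HEK293 cells carrying ER-alpha-UAS-bla reporter stimulated with 17beta-estradiol; nearly all actives have a fitted effect of over 45% in size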; also: potency is read from the fitted curve at half-maximal effect).
Experiment [16] in a line: qHTS assay for small molecule agonists of the antioxidant response element (ARE) signaling pathway (AID 743202; active = well fitted activation curve with a large enough effect in the signal ratio in the repeat runs, not every such curve was filed as active; inconclusive = weak or mixed curves, or effect the other way; inactive = no such curve, though single readings can be large or run the other way; the % refers to the signal ratio; also: potency is read from the fitted curve at half-maximal effect). Summed up:
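HepG2 ARE-bla reporter line, 2,000 cells/well; 5 h preincubation 37 C/5% CO2; compound (DMSO) 16 h 37 C; B/G FRET substrate 2 h RT; fluorescence intensity.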

A short description of experiment [17]: qHTS assay for small molecule activators of the heat shock response signaling pathway - cell viability counter screen (AID 743209). Also: nearly all actives have a fitted effect of over 50% in size. Also: potency is read from the fitted curve at half-maximal effect. Summed up: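 Same-well multiplex: after 2.5 h room-temperature incubation with LiveBLAzer B/G substrate and fluorescence reading, CellTiter-Glo reagent was added to HSE-bla HeLa cells that had received compound for 5 h at 37 C; luminescence read after 30 min.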

Experiment [18] in a line: qHTS assay to identify small molecule antagonists of the thyroid receptor (TR) signaling pathway (AID 743065). Also: potency is read from the fitted curve at half-maximal effect; nearly all actives have a fitted effect of over 55% in size. The essentials: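 GH3.TRE-Luc rat pituitary cells (two TREs driving luciferase) were dosed with compound, then stimulated with 1 nM T3 (final) for 23.5 h at 37 C. ONE-Glo luminescence was the read-out, with CellTiter-Fluor fluorescence as the cytotoxicity counter-screen.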

A further experiment addresses Aromatase (Homo sapiens) (UniProt P11511). As to the kind of experiment: qHTS assay to identify aromatase inhibitors (AID 743083). Also: nearly all actives have a fitted effect of over 55% in size.

Estrogen receptor (Homo sapiens), sequence (P03372 whole entry, looked up): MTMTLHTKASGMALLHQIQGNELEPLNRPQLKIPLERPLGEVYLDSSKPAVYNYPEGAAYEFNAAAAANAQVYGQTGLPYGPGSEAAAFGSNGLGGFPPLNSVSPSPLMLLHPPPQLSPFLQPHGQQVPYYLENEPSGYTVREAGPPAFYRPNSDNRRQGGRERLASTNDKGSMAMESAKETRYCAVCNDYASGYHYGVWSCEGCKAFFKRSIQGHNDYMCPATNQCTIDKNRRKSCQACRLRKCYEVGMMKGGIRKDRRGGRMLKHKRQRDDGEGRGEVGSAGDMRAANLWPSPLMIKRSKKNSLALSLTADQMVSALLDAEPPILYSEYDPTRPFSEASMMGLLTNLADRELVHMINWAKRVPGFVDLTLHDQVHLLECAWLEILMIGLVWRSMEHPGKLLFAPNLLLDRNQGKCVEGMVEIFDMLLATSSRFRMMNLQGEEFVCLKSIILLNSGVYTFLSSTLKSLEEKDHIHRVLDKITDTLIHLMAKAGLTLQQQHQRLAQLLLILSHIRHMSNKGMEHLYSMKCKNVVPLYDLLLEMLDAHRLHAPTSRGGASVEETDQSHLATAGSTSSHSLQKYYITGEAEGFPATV
Aromatase (Homo sapiens), sequence (P11511 whole entry, looked up): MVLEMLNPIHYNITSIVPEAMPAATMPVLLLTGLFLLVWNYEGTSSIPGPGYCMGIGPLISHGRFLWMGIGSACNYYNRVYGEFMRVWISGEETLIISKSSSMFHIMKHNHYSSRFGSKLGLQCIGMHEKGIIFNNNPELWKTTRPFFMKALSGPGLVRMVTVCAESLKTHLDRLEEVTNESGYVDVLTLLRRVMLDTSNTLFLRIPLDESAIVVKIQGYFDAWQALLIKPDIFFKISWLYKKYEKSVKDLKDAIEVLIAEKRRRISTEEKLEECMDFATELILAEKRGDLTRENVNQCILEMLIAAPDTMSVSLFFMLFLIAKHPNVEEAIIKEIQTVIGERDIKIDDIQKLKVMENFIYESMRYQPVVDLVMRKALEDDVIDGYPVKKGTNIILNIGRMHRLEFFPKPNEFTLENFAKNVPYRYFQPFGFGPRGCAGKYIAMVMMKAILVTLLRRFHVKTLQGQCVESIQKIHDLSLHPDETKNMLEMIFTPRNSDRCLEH
Peroxisome proliferator-activated receptor gamma (Homo sapiens), sequence (P37231 whole entry, looked up): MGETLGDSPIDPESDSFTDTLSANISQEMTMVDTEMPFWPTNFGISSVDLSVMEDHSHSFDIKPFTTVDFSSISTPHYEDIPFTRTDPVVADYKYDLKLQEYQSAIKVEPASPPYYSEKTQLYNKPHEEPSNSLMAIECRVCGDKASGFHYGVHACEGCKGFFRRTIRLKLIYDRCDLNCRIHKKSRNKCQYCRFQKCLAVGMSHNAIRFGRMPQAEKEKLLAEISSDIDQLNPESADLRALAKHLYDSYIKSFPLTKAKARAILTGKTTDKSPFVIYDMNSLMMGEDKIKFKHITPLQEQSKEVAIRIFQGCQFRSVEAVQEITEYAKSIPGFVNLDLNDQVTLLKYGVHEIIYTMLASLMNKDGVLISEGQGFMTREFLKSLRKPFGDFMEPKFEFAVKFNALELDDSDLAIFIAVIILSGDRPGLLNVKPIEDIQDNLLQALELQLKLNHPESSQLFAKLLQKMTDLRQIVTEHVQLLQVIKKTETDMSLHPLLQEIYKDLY

Regarding `CCCCC(CC)CN` (stereo unspecified), in experiment [1], the compound was classed as inactive. The Potency result in [2], in experiment [3], in experiment [4], in experiment [5], in experiment [6] and in experiment [7] was “inactive” each time. Also, the Potency entry in experiment [8], in experiment [9], in experiment [10], in experiment [11], in experiment [12] and in experiment [13] was “inactive” each time. The Potency result in experiment [14] is “inactive”.

In the case of `CN(C(=O)CN(CCO)CC(=O)N(C)C(C)(C)Cc1ccccc1)C(C)(C)Cc1ccccc1`, the compound was called inactive in experiment [1]. The Potency entry in [15], in experiment [6], in [9], in [12], in experiment [16] and in experiment [13] was “inactive” in each case. Further, the Potency result in experiment [17] is “inactive”.

As to `Cc1cc(O)c(C)c(C)c1O`, the Potency entry in [11], in experiment [12], in experiment [13], in experiment [17] and in experiment [14] was “inactive” throughout. The Potency in [16] is 23.7 µM (active).

`CC(C)COCC(CN(Cc1ccccc1)c1ccccc1)N1CCCC1` (stereo unspecified): the Potency in [18] was 10.6 µM (active); in experiment [12], 26.6 µM (active); in experiment [13], 26.6 µM (active). Further, the Potency result in experiment [15], in experiment [3], in [4], in experiment [6], in experiment [7] and in experiment [8] was “inactive” throughout. Moreover, the Potency entry in experiment [9], in experiment [10] and in experiment [11] was “inactive” each time.

For the compound `Cc1[nH]cnc1CN1CCc2c(c3ccccc3n2C)C1=O`, the Potency result (in [15]; in [6]; in the experiment with Aromatase (Homo sapiens); in [7]; in [9]; in experiment [10]) was “inactive” each time. Further, the Potency entry in experiment [12], in experiment [16], in experiment [17] and in experiment [14] was “inactive” throughout.

In the case of `CC(CC1c2ccccc2CCc2ccccc21)CN(C)C` (stereo unspecified), the Potency entry in experiment [13] and in experiment [17] was “inactive” throughout.

As to `O=c1c(O)c(-c2ccc(O)cc2)oc2cc(O)cc(O)c12`, in experiment [1], the compound was classed as inactive. Moreover, the Potency entry in [15], in [6], in experiment [7], in experiment [9], in experiment [12] and in [16] was “inactive” each time. Further, the Potency result in [13], in experiment [17] and in experiment [14] was “inactive” in each case.

In the case of `O=C(O)CCc1nc(-c2ccccc2)c(-c2ccccc2)o1`, the call in [1] was inactive. Further, the Potency entry (in experiment [2]; in experiment [15]; in experiment [3]; in experiment [5]; in [6]; with Aromatase (Homo sapiens)) was “inactive” in each case. Also, the Potency result in experiment [7], in [8], in [9], in [11], in [13] and in experiment [17] was “inactive” throughout. Besides, the Potency result in experiment [14] is “inactive”. Moreover, the Potency in [10] was 15.1 µM (active).

For `CCCCN(CCN(CCCC)C(=O)N1CCOCC1)C(=O)N1CCOCC1`, the Potency entry in experiment [12], in experiment [16], in [13] and in experiment [17] was “inactive” in each case.

For `COc1ccccc1N1CCN(CCCCNC(=O)c2ccc(-c3ccc(C(C)=O)cc3)cc2)CC1`, the call in experiment [1] was inactive. Further, the Potency result (in experiment [2]; in experiment [15]; in experiment [3]; in [4]; with Aromatase (Homo sapiens); in experiment [7]) was “inactive” in each case. The Potency result in [8], in experiment [9], in [10], in experiment [11], in experiment [12] and in experiment [17] was “inactive” throughout. The Potency result in experiment [14] was “inactive”.

With `CCOC(=O)c1ccc(O)c(O)c1`, the Potency result in experiment [11], in experiment [12], in [16], in [17] and in experiment [14] was “inactive” each time.

For the compound `O=C1Cc2cc(Cl)ccc2N1`, the Potency entry in experiment [11], in experiment [12], in [13], in experiment [17] and in experiment [14] was “inactive” in each case. For the same compound, in experiment [16], the Potency was 21.1 µM (active).

For `COc1cc(C(=O)NC2CCN(C)CC2)ccc1Nc1ncc2c(n1)N(C1CCCC1)CC(F)(F)C(=O)N2C`, the Potency in experiment [18] is 0.0628 µM (active); in [2] it was 1.59 µM [inconclusive] (active); in experiment [15] it was 40 µM (active); in [5], 0.25 µM (active); in experiment [7], 25 µM (active); in [12] it was 50.4 µM (active). Besides, in experiment [13], the Potency was 28.1 µM (active). Besides, the Potency entry in experiment [3], in [8], in [10] and in [14] was “inactive” in each case.

As to `COC(=O)[C@H]1[C@H]2C[C@@H]3c4[nH]c5cc(OC)ccc5c4CCN3C[C@H]2C[C@@H](OC(=O)/C=C/c2ccc(O)c(OC)c2)[C@@H]1OC`, in experiment [11], the Potency is 6.68 µM (active). The Potency entry in [17] was “inactive”.

Regarding `COC(=O)c1nc(Cl)c(Cl)nc1N`, the Potency in [12] was 26.6 µM (active); in experiment [13] it was 23.7 µM (active); in [17], 5.31 µM (active).

Take `OC(CCN1CCCC1)(c1ccccc1)C1CCCCC1` (stereo unspecified): the compound was classed as inactive in experiment [1]. Also, the Potency result (in [15]; in experiment [6]; with Aromatase (Homo sapiens); in experiment [7]; in experiment [8]; in experiment [9]) was “inactive” each time. For the same compound, the Potency result in experiment [10], in [11], in experiment [12], in experiment [16], in experiment [13] and in experiment [17] was “inactive” each time. The Potency entry in experiment [14] is “inactive”.
